Test results from PubChem BioAssay AID540275 (National Center for Advancing Translational Sciences (NCATS), 2011).
In all, about 320,000 compounds went through this assay and about 620 (0.19%) were called active. About 6% were inconclusive and are not listed. The entries come from a sample that favours actives as a whole. Values without a mark were called inactive. Cut-off read from the data, not from the text of the source: active = activation above about 80%; inconclusive = between about 30% and that limit; inactive = weaker than that.

target: Transient receptor potential cation channel subfamily V member 1 (Homo sapiens) (UniProt Q8NER1); test: HTS Assay for Compounds that Act as Agonists of the Vanilloid Receptor 1; details: TRPV1-expressing cells, Fluo-8 calcium influx, agonist mode; at 8.33 µM; hits give high values; note: 0% is about no effect
Sequence (Q8NER1 whole entry, looked up): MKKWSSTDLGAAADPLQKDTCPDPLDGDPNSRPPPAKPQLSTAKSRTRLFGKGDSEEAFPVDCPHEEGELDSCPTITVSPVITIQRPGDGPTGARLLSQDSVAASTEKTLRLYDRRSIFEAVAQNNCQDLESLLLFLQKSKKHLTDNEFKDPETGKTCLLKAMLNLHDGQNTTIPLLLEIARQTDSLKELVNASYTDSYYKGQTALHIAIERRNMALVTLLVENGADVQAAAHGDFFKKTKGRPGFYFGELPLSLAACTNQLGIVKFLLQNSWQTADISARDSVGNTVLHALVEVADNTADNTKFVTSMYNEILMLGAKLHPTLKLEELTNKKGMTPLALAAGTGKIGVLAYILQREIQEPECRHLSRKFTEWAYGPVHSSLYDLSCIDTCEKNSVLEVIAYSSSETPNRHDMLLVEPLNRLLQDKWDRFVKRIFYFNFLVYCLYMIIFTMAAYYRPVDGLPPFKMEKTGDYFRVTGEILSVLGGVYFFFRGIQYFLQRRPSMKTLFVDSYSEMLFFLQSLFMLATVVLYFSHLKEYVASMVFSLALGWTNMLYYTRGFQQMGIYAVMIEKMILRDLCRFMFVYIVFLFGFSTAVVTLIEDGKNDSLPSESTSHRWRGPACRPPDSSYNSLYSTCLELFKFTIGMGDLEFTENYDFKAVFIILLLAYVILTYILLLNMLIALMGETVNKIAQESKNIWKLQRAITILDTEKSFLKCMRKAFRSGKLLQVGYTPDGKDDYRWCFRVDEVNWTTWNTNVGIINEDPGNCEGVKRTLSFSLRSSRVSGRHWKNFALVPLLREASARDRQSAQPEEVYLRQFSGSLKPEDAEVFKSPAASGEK
Description: The transient receptor potential ion channel, family V, number 1, (TRPV1) is one of the most important molecular transducers of painful stimuli and a potential target for analgesic drug development. Although recent clinical trials with orthosteric antagonists have not produced a successful drug because of a hyperthermia side effect and their tendency to block thermal noxious pain, this ion channel is undeniably well placed in the pain pathway, and the idea of blocking pain signals before they enter the CNS is an excellent concept and of proven efficacy when TRPV1 agonists are used. We propose a new approach involving allosteric modulation to impose an activity-dependent constraint within the context of inflammation and tissue damage that would alter the responsiveness of the channel in a way that an orthosteric vanilloid antagonist cannot achieve. We believe that the allosteric modulator approach has not been explored for this target. The main goal of this proposal is to identify additional, new, potent allosteric modulators of TRPV1 that can be used to investigate TRPV1 function. Our recent report provides evidence of proof of concept, but the compounds are just at the edge of utility in terms of potency. […] The question of whether they can be used as analgesic agents is complex, but if suitable compounds are identified then testing for analgesic properties will be conducted. NIH Chemical Genomics Center [NCGC] NIH Molecular Libraries Probe Centers Network [MLPCN] MLPCN Grant: MH089480-1A1 Assay Submitter (PI): Michael Iadarola, National Institute of Dental and Cranofacial Research
Upon TRPV1 activation in TRPV1 cells, the channel opens and extracellular cations flow through the channel into the cytosol. A calcium binding dye (Fluo-8) becomes fluorescent when bound to calcium. This dye is pre-loaded into cells and is used as a marker for calcium influx. The amount of accumulated calcium is precisely quantified using the FDSS kinetic reader and the calcium dye. For the HTS assay, freshly prepared cells are plated at a density of 2000/well in 3 ul medium in 1536-well plates and cultured overnight at 35.5C. Cells will be loaded with 1 ul of the homogeneous calcium dye (ABD Bioquest) at room temperature for 40 to 90 minutes. Plates will be loaded into the FDSS kinetic reader and a 1 sec / cycle for 10 second baseline signal will be measured. Compound library will then be added with a pintool at 23 nl and measured kinetically for 3 minutes. This portion of the read is considered the agonist portion of the screen. Following the 3 minutes of incubation, an on board pipettor will deliver 1 ul of capsaicin for a final concentration equal to the EC20. Signal will be measured kinetically for an additional 2 minutes. This portion of the read is considered the allosteric enhancer portion of the screen. The FDSS reader has a standard filter set capable of measuring calcium bound Fluo-8 (ex=480 and em=520 nm).

SMILES | activation
CC(=O)c1ccc(-c2ccc(Cn3c(C)nc4cc(N)c(C)nc43)cc2)cc1 | 4.86%
CC1CCc2sc(C(=O)NCC(c3ccco3)N3CCCCC3)cc2C1 (stereo not given) | 26.2%
CN(C(=O)CSc1nnc(-c2ccc3c(c2)OCO3)o1)C1CCS(=O)(=O)C1 (stereo not given) | 1.32%
Cc1ccc2ccc3c(c2n1)NS(=O)(=O)c1ccccc1-3 | -1.69%
O=C(CNS(=O)(=O)c1ccc2c(c1)OCCCO2)N1CCN(c2ccc(F)cc2)CC1 | -2.51%
COc1ccc(S(=O)(=O)Nc2cccc3cccnc23)c(N)c1 | 7.86%
S=C(NNC(=S)NC1CC2C=CC1C2)NC1CC2C=CC1C2 (stereo not given) | 1.8%
Cc1ccc(C(=O)NCCNC(=O)c2ccccc2)cc1 | 12.5%
COc1ccc(CNC(=O)COc2ccccc2C(=O)c2cnn(-c3ccccc3)c2)cc1OC | 11.4%
O=C(CSC(=S)N1CCOCC1)c1cc(Br)cc(Br)c1O | -0.207%
CCOC(=O)[C@@H]1[C@H]2COc3cc(OC)ccc3[C@H]2N2C(=O)N(c3ccc(F)cc3)C(=O)[C@]12C | -1.09%
O=S(=O)(c1cccs1)N1CCN(CCOc2ccccc2)CC1 | 10.7%
CCOC(=O)CSc1nc(N2CCOCC2)c2c(c1C#N)CC(C(C)C)OC2 (stereo not given) | 17.3%
Cc1nonc1C1CCCN1C(=O)c1cc(COc2cccc(C(F)(F)F)c2)on1 (stereo not given) | 2.83%
O=C(CCc1ccccc1Cl)Nc1ccc(S(=O)(=O)Nc2nccs2)cc1 | -1.57%
Cc1ccsc1/C=C1\SC(N2CCOCC2)=NC1=O | 16.7%
CC(C)CCN1CCC(C)(NC(=O)c2ccccc2)C1=O (stereo not given) | -3.6%
C=C1CCC(N(O)c2cc(C)on2)C(=C)CCC2C1CC2(C)C (stereo not given) | 13.2%
S=C(NNC(=S)NC1CC2CCC1C2)NC1CC2C=CC1C2 (stereo not given) | 3.31%
CCCCn1c(N)c(N(CCC(C)C)C(=O)COC(=O)c2cccnc2OCC)c(=O)[nH]c1=O | 1.64%
O=C(C1CC(=O)N(C2CCCC2)C1)N1CCN(c2cccc(C(F)(F)F)c2)CC1 (stereo not given) | 9.27%
COc1ccc(C(=O)N2CCN(c3ncccn3)CC2)cc1S(=O)(=O)N1CCOCC1 | 4.11%
CCCC(NCC(=O)Nc1ccccc1C(=O)NC1CC1)c1ccccc1 (stereo not given) | 21.8%

SMILES | activation
COc1cccc2cc(C(C)N(CCCN3CCOCC3)C(=O)Nc3ccc(Cl)cc3)oc12 (stereo not given) | 85.6% (active)
CCOC(=O)[C@@H]1[C@H]2COc3cc(OC)ccc3[C@@H]2N2C(=O)N(c3cccc(C)c3)C(=O)[C@@]12C | 2.6%
CCCn1c(N)c(N(CCOC)C(=O)C2CCCC2)c(=O)[nH]c1=O | 1.46%
Cc1ccc(S(=O)(=O)N(C)C)cc1NC(=O)CN1c2cccc3cccc(c23)S1(=O)=O | -5.6%
CCC(C)(C)c1ccc(OCC(=O)N(C)C)c(C(C)(C)CC)c1 | 81.1% (active)
Cc1onc(C(=O)NN)c1-c1csc(COc2ccccc2)n1 | 2.64%
O=C(NCc1ccccc1CN1CCCC1)c1cccc(S(=O)(=O)Nc2ccc(F)cc2)c1 | 2.73%
COc1ccc(OC)c(/C=C/C(=O)c2ccc3c(c2)OCO3)c1 | 25.2%
COc1cc2ccccc2cc1C(=O)N1CCOCC1 | -0.849%
O=C(Nc1cc(-c2ccccc2)nn1-c1ccccc1F)c1ccc([N+](=O)[O-])cc1 | -1.91%
CC(C)(C)C(=O)CSc1ccc(S(=O)(=O)N2CCCC2)cn1 | 0.185%
COc1cccc(-n2c(SCC(=O)NC3CCS(=O)(=O)C3)nc3ccccc3c2=O)c1 (stereo not given) | -0.844%
Nc1cc(N)nc(SCC(=O)Nc2cccc(S(=O)(=O)N3CCCCC3)c2)n1 | 1.32%
Cc1ccc(O)c(CNc2nc3ccccc3n2C)c1 | 1.21%
Cc1cccc(C(=O)Nc2ccc(CC(=O)O)cc2)c1 | 1.02%
CCOC(=O)c1sc(N)c(C#N)c1COC(=O)C1=COCCO1 | -7.68%
COC(=O)[C@]1(C)CCC[C@@]2(C)C3CC[C@]4(OC(C)=O)C[C@@]3(CCC21)CC4=NO (stereo not given in full) | 19.3%
O=S(=O)(Nc1ccc2nc(N3CCOCC3)sc2c1)c1ccccc1 | -3.63%
O=C1/C(=C\c2ccsc2)NC(=S)N1c1ccccc1 | 2.57%
N#Cc1cccc(NC(=O)C2CCCN(C(=O)c3ccc(Cl)cc3)C2)c1 (stereo not given) | 11.9%
CCCCn1nc(C(=O)Nc2cccc(C(=O)NC3CC3)c2)c2ccccc2c1=O | 17.8%
Cc1ccc(NC(=O)c2cc3ccccc3o2)cc1 | 102% (active)
